From PubChem BioAssay (NCI) come the findings set out here.

This is part of a sample that, as a whole, favours compounds with a hit. Of some 83,000 tested, about 20% had one in any assay.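 The endpoint reported here, percent growth, reads 100 for growth as untreated, 0 for no net growth and -100 for all cells dead.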 A number with no mark means an inactive call. The source made the active and inactive calls. How the source made its calls: active means growth percent below 10; inactive means the rest.

Experiment in all cases: NCI-60 one-dose screen, 48 h (100 = growth as untreated, 0 = no growth, -100 = all killed)
Settings in all cases: 10 µM unless noted

Assay [1] has as its system DU-145 prostate.
In assay [2] the test system is K-562 leukemia.
In assay [3] the test system is MALME-3M melanoma.
In assay [4] the test system is MDA-MB-231 breast.
For assay [5], the system named is RXF 393 renal.
In assay [6] the test system is SF-268 CNS.
Assay [7] deals with SF-295 CNS.
Assay [8] has as its system SF-539 CNS.
Assay [9] concerns UACC-257 melanoma.
Assay [10] relates to M14 melanoma.
The test system of assay [11] is HCT-15 colon.
For assay [12], the system named is HT29 colon.
For assay [13], the system named is SNB-75 CNS.
Assay [14] has as its system SNB-19 CNS.
Assay [15] relates to U251 CNS.
The test system of assay [16] is PC-3 prostate.
For assay [17], the system named is SK-MEL-5 melanoma.
The test system of assay [18] is UACC-62 melanoma.
For assay [19], the system named is LOX IMVI melanoma.
Assay [20] deals with SK-MEL-28 melanoma.

`COc1ccc(Cc2cnc(NC(=O)c3cc(C)oc3C)s2)cc1`: the growth in [1] was 40.7%; in assay [2], 11.4%; in assay [3], 52.5%; in assay [4], 63.6%; in assay [5], 16.4%; in [6], 53.3%. In addition, the growth was 39.4% in assay [7]; 32.5% in assay [8]; 57.3% in [9]; 18.9% in assay [10]; 26.9% in [11]; 13.6% in [12]. Besides, the growth in assay [13] was -8.41% (active); in assay [14], 38.7%; in assay [15] it was 35.8%; in [16] it was 39.3%; in assay [17] it was 25.8%; in assay [18], 27.1%. Further, the growth in assay [19] was 39.9%; in assay [20], 54.3%.
For the molecule `Cc1ccccc1/C=C/C(=O)c1cccc(OCCCCOc2cccc(C(=O)/C=C/c3ccccc3C)c2)c1`, the growth is 98% in assay [1]; 97.1% in assay [2]; 96.9% in [3]; 95% in assay [4]; 98.6% in assay [5]; 102% in [6]. Further, the growth in [7] is 97.7%; in assay [8], 105%; in assay [9] it was 92.2%; in assay [10], 97.9%; in assay [11], 84.6%; in [12], 86.8%. For the same molecule, the growth is 90.9% in assay [13]; 93.5% in assay [14]; 93% in [15]; 100% in assay [16]; 101% in assay [17]; 74.8% in assay [18]. The growth was 95.9% in [19] and 95.2% in [20].
Take `Oc1c(I)cc(I)cc1CNCc1ccccn1`: the growth in assay [1] was 49.9%; in [2], 20.9%; in assay [3] it was 42.5%; in assay [4], 38.3%; in assay [5], 70.2%; in [6] it was 36.8%. Also, the growth in assay [7] was 25.7%; in [8], 20.2%; in assay [9], 15.4%; in [10] it was 8.61% (active); in assay [11], 26.8%; in [12], 36.6%. Besides, the growth in assay [13] was 75.6%; in assay [14], 30.5%; in assay [15] it was 15.6%; in assay [16], 39.5%; in [17] it was 37.3%; in assay [18], 19.6%. In addition, the results for the growth in assay [19] and in [20] were 30.2% and 48.6%, respectively.
For `N#Cc1c(-c2ccc(Cl)cc2)c(C#N)c2c(C#N)c(N)nn2c1N`, the growth is 84% in [1]; 89.3% in [2]; 106% in assay [3]; 71.3% in [4]; 79.7% in assay [5]; 83.7% in assay [6]. Further, the growth in [7] was 83.3%; in assay [8], 78%; in [9], 89.2%; in assay [10], 103%; in [11] it was 88.2%; in assay [12], 83.3%. The growth in assay [13] was 74.8%; in assay [14] it was 88.2%; in [15], 87.9%; in assay [16], 65.2%; in [17], 87.9%; in [18], 72.9%. In addition, the growth was 76.6% in [19] and 99.3% in assay [20].
As to `O=C(O)c1cn(C2CC2)c2cc(N3CCN(Cc4ccc5ccccc5c4O)CC3)c(F)cc2c1=O`, the growth is 11.2% in assay [1]; 62% in [2]; 13.9% in assay [3]; 48.4% in assay [4]; -23.2% (active) in assay [5]; 57.1% in [6]. Also, the growth in [7] is 44.2%; in assay [8], -4.68% (active); in assay [9], 38.5%; in [10] it was 48%; in [11] it was 9.69% (active); in assay [12], -32.4% (active). In addition, the growth in assay [13] was -14.4% (active); in assay [14] it was 78.3%; in assay [15], 45.8%; in assay [16], 39.3%; in assay [17], 61.6%; in assay [18], 38.8%. Besides, the growth in [19] is 40.1%; in assay [20], 38.6%.
On to `Cn1ccnc1C(=O)/C=C/c1ccc(C(=O)Nc2ccccc2O)cc1`, for which the growth in assay [1] was 45.6%; in assay [2], 7.38% (active); in assay [3], 57.8%; in assay [4], 46.2%; in assay [5], 21.7%; in [6] it was 13.2%. Further, the growth in [7] was 6.78% (active); in [8] it was -19.3% (active); in assay [9] it was 48.6%; in [10] it was 71.5%; in assay [11] it was 7.09% (active); in [12] it was 24.7%. Besides, the growth is 46.2% in assay [13]; 14.3% in [14]; 5.29% (active) in assay [15]; 23.5% in assay [16]; 89.3% in [17]; 50.6% in assay [18]. Also, the growth was -18% (active) in assay [19] and 73.4% in assay [20].
As to `COc1ccc(\C=N/N=C(N)/C(N)=N\N=C/c2ccc(OC)cc2)cc1`, the growth in assay [1] was 113%; in assay [2], 99.9%; in [3] it was 106%; in assay [4], 107%; in assay [5], 96.9%; in assay [6], 100%. Also, the growth is 97.3% in assay [7]; 92.7% in assay [8]; 121% in [9]; 111% in [10]; 104% in assay [11]; 102% in assay [12]. Moreover, the growth in [13] is 86.8%; in [14] it was 112%; in [15], 107%; in assay [16], 101%; in [17], 105%; in assay [18], 104%. The results for the growth in assay [19] and in assay [20] were 99.1% and 125%, respectively.
With `CSc1oc(C)nc1[P+](c1ccccc1)(c1ccccc1)c1ccccc1`, the growth in [1] is 57.6%; in [2], 31%; in [3], 76.1%; in assay [4], 65.4%; in assay [5], 75.9%; in [6] it was 54.8%. The growth in assay [7] is 78.3%; in assay [8] it was 79.6%; in [9], 20.5%; in [10], 74.9%; in [11], 104%; in [12], 53.9%. The growth in assay [13] is 75.9%; in assay [14], 45%; in assay [15] it was 42.2%; in assay [16], 52.1%; in [17], -9.07% (active); in assay [18] it was 47.2%. In addition, the growth in assay [19] was 28.7%; in assay [20], 61.1%.
Take `N#CC(C#N)N=Nc1ccc(Br)cc1`: the growth in assay [1] is 38.5%; in [2], 12.5%; in assay [3] it was 12.1%; in assay [4] it was 18.5%; in assay [5], 87.4%; in [6], 90.2%. In addition, the growth was 95.7% in assay [7]; 30.4% in assay [8]; 10% in [9]; 42.9% in assay [10]; 16.8% in assay [11]; 20.9% in assay [12]. Moreover, the growth in [13] is 94.2%; in assay [14] it was 96.3%; in [15] it was 83.4%; in assay [16] it was 19.1%; in assay [17], 77.9%; in assay [18], 37.4%. The results for the growth in assay [19] and in assay [20] were 60.1% and 43.8%, respectively.
Take `COc1ccc(/C=C/C(=O)c2cccc(OCCCCOc3cccc(C(=O)/C=C/c4ccc(OC)c(OC)c4)c3)c2)cc1OC`: the growth in assay [1] was 83.3%; in assay [2], 50.7%; in [3], 77.7%; in [4], 87.7%; in [5], 79.1%; in [6], 76.2%. Moreover, the growth is 47% in assay [7]; 87.7% in [8]; 57.1% in assay [9]; 78.6% in [10]; 80.9% in assay [11]; 92% in assay [12]. Further, the growth in assay [13] is 67.8%; in assay [14] it was 81.6%; in assay [15], 84.8%; in [16] it was 67%; in assay [17], 9.83% (active); in [18], 57.7%. Besides, the growth in assay [19] was 61.7%; in assay [20] it was 86%.
Regarding `CCn1cc(C(=O)O)c(=O)c2cc(F)c(N3CCN(CC(=O)Nc4ccc(S(=O)(=O)Nc5nccc(C)n5)cc4)C(C)C3)c(F)c21` (stereo not given), the growth in assay [1] was 105%; in assay [2], 105%; in assay [3], 111%; in [4], 100%; in assay [5], 99%; in assay [6], 98.3%. Besides, the growth in assay [7] is 104%; in assay [8] it was 99.2%; in assay [9], 114%; in [10], 103%; in assay [11] it was 100%; in assay [12] it was 117%. The growth in assay [13] was 95.7%; in assay [14], 98.7%; in assay [15], 110%; in [16], 98%; in assay [17] it was -93.3% (active); in assay [18] it was 94.2%. The growth is 95.6% in assay [19] and 107% in assay [20].
Regarding `O=S(=O)(NCCCNc1nccc(-c2c(-c3ccc(F)c(O)c3)nc3occn23)n1)c1ccc(Cl)cc1`, the growth in assay [1] is 73.5%; in [2], 45.8%; in assay [3] it was 5.66% (active); in assay [4], 40.4%; in assay [5], 30.8%; in assay [6] it was 66.5%. For the same molecule, the growth is 103% in assay [7]; 87.5% in assay [8]; 33.8% in assay [9]; 19.6% in [10]; 73.2% in assay [11]; 54.4% in assay [12]. Besides, the growth was 95.6% in assay [13]; 97% in assay [14]; 94% in [15]; 56.8% in [16]; 33.2% in assay [17]; 11.7% in assay [18]. Also, the values for the growth in [19] and in [20] were 36.2% and 30%, respectively.
For `C=C(C)[C@@H]1CC[C@]2(C(=O)O)CC[C@]3(C)[C@H](CC[C@@H]4[C@@]5(C)CCC(NC(=O)c6cccc(OC(C)=O)c6OC(C)=O)C(C)(C)[C@@H]5CC[C@]43C)[C@@H]12` (stereo not given in full), the growth in assay [1] was 21.3%; in [2], 10.7%; in assay [3], -4.37% (active); in assay [4], 11.9%; in assay [5], -34.3% (active); in [6], 14.9%. Besides, the growth in assay [7] is -29.6% (active); in [8], -26.4% (active); in [9], 3.36% (active); in assay [10], -16.2% (active); in [11], 6.94% (active); in [12], 8.01% (active). For the same molecule, the growth is 12.5% in assay [13]; 26% in [14]; 9.78% (active) in [15]; 17.6% in [16]; -81.7% (active) in assay [17]; -38.3% (active) in assay [18]. The values for the growth in [19] and in [20] were -74.1% (active) and 12%, respectively.
Regarding `Cc1ccc(-c2nc([P+](c3ccccc3)(c3ccccc3)c3ccccc3)c(S(=O)(=O)c3ccc(C)cc3)o2)cc1`, the growth is 25.5% in assay [1]; 4.12% (active) in assay [2]; -0.571% (active) in assay [3]; 3.47% (active) in assay [4]; -28.6% (active) in assay [5]; 45.5% in assay [6]. The growth in [7] is 81%; in assay [8], -65.6% (active); in [9], 3.98% (active); in assay [10], 19.3%; in assay [11] it was 4.17% (active); in [12] it was 0% (active). In addition, the growth in assay [13] was -11.3% (active); in assay [14] it was 53.5%; in assay [15] it was 3.23% (active); in [16], 11.2%; in assay [17], 48.7%; in assay [18], 26.1%. Moreover, the growth in assay [19] was -31.7% (active); in [20], 24.6%.
